Test results published in PubChem BioAssay (EPA / NIEHS).
Inconclusive results are not listed. Active and inactive are the calls of the source. Rule for the calls, unless noted: active = hit-call score of the fitted dose curve at least 0.9, where 1 is the maximum; inactive = score below 0.9.

Tests used:
[1] = molecular target: Paired box protein Pax-6 (Homo sapiens) (UniProt P26367); assay: ATG_Pax6_CIS: Attagene CIS-FACTORIAL HepG2 Assay for human Paired Box 6 (PAX6) (AID 2282956); conditions: HepG2 CIS-FACTORIAL PAX6 reporter transcription, RNA readout; actives raise or lower the signal
How it was run: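 Transient MRTU transfection of HepG2 → compound exposure 24 h → TriZol RNA, oligo(dT) RT → PCR, 6-FAM primer extension, HpaI cut → capillary electrophoresis; activity fitted both directions against DMSO.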

[2] = ATG_PXRE_CIS: Attagene CIS-FACTORIAL HepG2 Assay for human Pregnane X Receptor Element (PXRE) (AID 2282957); conditions: HepG2 Attagene CIS-FACTORIAL PXRE reporter, mRNA; actives raise or lower the signal
How it was run: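 Cells: HepG2, transiently transfected reporter units under cis promoter control. Exposure: 24 h. Detection: reporter mRNA via RT-PCR/CE fluorescence; bidirectional fitting, DMSO-referenced.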

[3] = ATG_PPRE_CIS: Attagene CIS-FACTORIAL HepG2 Assay for human Peroxisome Proliferator-activated Response Element (PPRE) (AID 2282958); conditions: HepG2 PPRE cis-element reporter, Attagene transcription factor profiling; actives raise or lower the signal
How it was run: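 Cells are first transfected transiently with the multiplexed reporter library, then dosed for 24 h. Total RNA is reverse-transcribed, amplified, fluorescently end-labeled and HpaI-cut before capillary electrophoresis; activity is fitted bidirectionally against DMSO controls.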

[4] = ATG_RORE_CIS: Attagene CIS-FACTORIAL HepG2 Assay for human RAR-related Orphan Receptor Element (RORE) (AID 2282959); conditions: HepG2 Attagene cis-factorial RORE reporter, mRNA; actives raise or lower the signal
How it was run: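 Cells were HepG2 carrying transfected cis-regulated reporter constructs, dosed for 24 hours. Total RNA was reverse-transcribed and reporter cDNA amplified, fluorescently labeled and sized by capillary electrophoresis. Activity was fitted bidirectionally relative to DMSO.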

[5] = ATG_Sox_CIS: Attagene CIS-FACTORIAL HepG2 Assay for human SRY-box transcription factor (SOX) (AID 2282960); conditions: HepG2 Attagene cis-factorial SOX reporter, mRNA; actives raise or lower the signal
How it was run: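 Transient MRTU transfection of HepG2; 24 h compound incubation; TriZol RNA, oligo(dT) RT, PCR, 6-FAM primer extension, HpaI cut, CE. Bidirectional fit, DMSO = baseline.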

[6] = molecular target: Transcription factor Sp1 (Homo sapiens) (UniProt P08047); assay: ATG_Sp1_CIS: Attagene CIS-FACTORIAL HepG2 Assay for human Specificity Protein 1 (Sp1) (AID 2282961); conditions: HepG2 Sp1 cis-reporter transcription, actives raise or lower the signal
How it was run: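 Endogenous Sp1 activity was gauged in human liver HepG2 cells bearing transfected reporter units under a cis-regulating promoter. After 24 h dosing, reporter mRNA was quantified by RT-PCR with capillary electrophoresis, and activity fitted bidirectionally versus DMSO.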

[7] = molecular target: Signal transducer and activator of transcription 3 (Homo sapiens) (UniProt P40763); assay: ATG_STAT3_CIS: Attagene CIS-FACTORIAL HepG2 Assay for human Signal Transducer and Activator of Transcription 3 (STAT3) (AID 2282963); conditions: HepG2, Attagene cis-factorial STAT3 reporter transcription; actives raise or lower the signal
How it was run: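 Values derive from bidirectional fits relative to DMSO of reporter mRNA levels, measured by RT-PCR with capillary electrophoresis, in HepG2 cells carrying transiently transfected cis-regulated reporter units and exposed 24 h.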

[8] = ATG_TA_CIS: Attagene CIS-FACTORIAL HepG2 Assay for human TA Basal Promoter (AID 2282964); conditions: HepG2 Attagene CIS-factorial TA basal promoter reporter; actives raise or lower the signal
How it was run: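 HepG2 cells transiently transfected with multiplexed cis-promoter reporter units, dosed 24 h. Reporter mRNA measured by RT-PCR, 6-FAM labelling, HpaI digestion and capillary electrophoresis; bidirectional fit versus DMSO baseline, serving as background control.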

[9] = ATG_TCF_b_cat_CIS: Attagene CIS-FACTORIAL HepG2 Assay for human T-Cell-Factor with beta-catenin (TCF/b-cat) (AID 2282965); conditions: HepG2 TCF/beta-catenin cis-reporter transcription, actives raise or lower the signal
How it was run: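 Cells of the HepG2 line carry transiently transfected reporter units whose promoters respond to endogenous factors. Twenty-four hours post-dosing, reporter mRNA induction is measured by fluorescent RT-PCR and capillary electrophoresis, with DMSO as baseline.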

[10] = ATG_TAL_CIS: Attagene CIS-FACTORIAL HepG2 Assay for human TAL Basal Promoter (AID 2282966); conditions: HepG2 Attagene cis-factorial TAL promoter reporter; actives raise or lower the signal;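 note: background control endpoint measuring basal TAL promoter reporter mRNA not a specific factor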
How it was run: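 RT-PCR plus capillary electrophoresis quantifies reporter mRNA induction in transiently transfected HepG2 cells after 24 h chemical treatment. DMSO serves as negative control and baseline for bidirectional fitting.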

[11] = ATG_TGFb_CIS: Attagene CIS-FACTORIAL HepG2 Assay for human Transforming Growth Factor (TGF) (AID 2282967); conditions: HepG2 Attagene CIS TGFb reporter, mRNA transcription; actives raise or lower the signal
How it was run: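 HepG2 cells transiently transfected with cis-promoter-driven multiplexed reporter units; 24 h compound exposure. Reporter mRNA measured by RT-PCR, 6-FAM labeling, HpaI digestion and capillary electrophoresis; bidirectional fit versus DMSO baseline.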

[12] = ATG_VDRE_CIS: Attagene CIS-FACTORIAL HepG2 Assay for human Vitamin D Receptor Element (VDRE) (AID 2282968); conditions: HepG2 VDRE cis-reporter transcription, actives raise or lower the signal
How it was run: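 Cell-based multiplexed reporter format in human liver HepG2 cells, 24 h post-dose. Fluorescence from capillary electrophoresis of reporter cDNA gives the signal, with DMSO as negative control and baseline.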

[13] = ATG_M_19_TRANS: Attagene TRANS-FACTORIAL HepG2 Assay for M19 Transcription Factor (Internal Marker) (AID 2282974; active = hit-call score of the fitted dose curve at least 0.9, where 1 is the maximum); conditions: HepG2 Attagene TRANS-FACTORIAL M19 internal marker reporter
How it was run: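 Cells: human HepG2, transiently transfected with multiplexed reporter transcription units. Exposure: 24 h. Detection: RT-PCR of reporter mRNA with capillary electrophoresis. Analysis: gain-of-signal vs DMSO.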

[14] = ATG_GAL4_TRANS: Attagene TRANS-FACTORIAL HepG2 Assay for GAL4 (Internal Marker) (AID 2282976; active = hit-call score of the fitted dose curve at least 0.9, where 1 is the maximum); conditions: HepG2 Attagene TRANS GAL4 internal marker reporter
How it was run: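 In transfected human HepG2 liver cells dosed 24 h, GAL4 reporter mRNA serves as a baseline marker. Detection by RT-PCR with fluorescent capillary electrophoresis, activity fitted upward relative to DMSO.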

[15] = ATG_SREBP_CIS: Attagene CIS-FACTORIAL HepG2 Assay for human Sterol Regulatory Element Binding (SREBP) (AID 2282962); conditions: HepG2 Attagene cis-factorial SREBP reporter, mRNA; actives raise or lower the signal
How it was run: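 Transfected HepG2 (cis-regulated reporter library, endogenous TFs) → compound 24 h → total RNA → oligo(dT) RT → reporter-specific PCR → FAM primer extension, HpaI cut → CE fluorescence. Fit bidirectional vs DMSO.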

[16] = molecular target: Estrogen receptor (Homo sapiens) (UniProt P03372); assay: ATG_ERa_TRANS: Attagene TRANS-FACTORIAL HepG2 Assay for human Estrogen Receptor alpha (ERa) (AID 2282970; active = hit-call score of the fitted dose curve at least 0.9, where 1 is the maximum); conditions: HepG2 Attagene TRANS ERa GAL4 reporter, mRNA
How it was run: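 Cells: HepG2, transiently transfected. Construct: GAL4-UAS reporter units regulated by exogenous NR-Gal4 chimeras. Time: 24 h. Detection: reporter mRNA by RT-PCR, capillary electrophoresis, fluorescence. Baseline: DMSO, upward fitting.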

[17] = molecular target: X-box-binding protein 1 (Homo sapiens) (UniProt P17861); assay: ATG_Xbp1_CIS: Attagene CIS-FACTORIAL HepG2 Assay for human X-box Binding Protein 1 (XBP1) (AID 2282972); conditions: HepG2 XBP1 cis-element reporter, Attagene multiplex; actives raise or lower the signal
How it was run: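 HepG2, transient MRTU transfection (cis-promoter driven), 24 h compound exposure. Total RNA → oligo(dT) RT → PCR → 6-FAM labeling → HpaI cut → CE. Bidirectional fit vs DMSO.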

[18] = molecular target: Nuclear receptor subfamily 1 group I member 3 (Homo sapiens) (UniProt Q14994); assay: ATG_CAR_TRANS: Attagene TRANS-FACTORIAL HepG2 Assay for human Constitutive Androstane Receptor (CAR) (AID 2282969; active = hit-call score of the fitted dose curve at least 0.9, where 1 is the maximum;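 note: activators raise reporter mRNA above DMSO so AC50 marks induction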); conditions: HepG2 Attagene TRANS-FACTORIAL CAR reporter
How it was run: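 HepG2 cells transiently transfected with GAL4-UAS reporter units; TRANS format reads activity of exogenous chimeric NR-Gal4 protein. After 24 h dosing, reporter mRNA quantified by RT-PCR, 6-FAM labelling and capillary electrophoresis; gain of signal fitted against DMSO.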

[19] = molecular target: Estrogen-related receptor gamma (Homo sapiens) (UniProt P62508); assay: ATG_ERRg_TRANS: Attagene TRANS-FACTORIAL HepG2 Assay for human Estrogen-Related Receptor gamma (ERRg) (AID 2282977; active = hit-call score of the fitted dose curve at least 0.9, where 1 is the maximum;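 note: hits increase reporter signal over DMSO so potencies reflect activators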); conditions: HepG2 Attagene TRANS reporter, ERRg transactivation
How it was run: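 HepG2 cells transiently transfected with multiplexed GAL4-UAS reporter units and chimeric NR-Gal4 constructs were exposed to test chemicals for 24 h. Reporter mRNA was measured by RT-PCR, 6-FAM primer extension, HpaI digestion and capillary electrophoresis; gain-of-signal versus DMSO.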

[20] = molecular target: Steroid hormone receptor ERR1 (Homo sapiens) (UniProt P11474); assay: ATG_ERRa_TRANS: Attagene TRANS-FACTORIAL HepG2 Assay for human Estrogen-Related Receptor alpha (ERRa) (AID 2282971; active = hit-call score of the fitted dose curve at least 0.9, where 1 is the maximum); conditions: HepG2 Attagene TRANS reporter, ERRa transactivation
How it was run: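 Reporter transcripts from ERRa-Gal4 chimera activity measured in transiently transfected human HepG2 cells 24 hours after dosing, using RT-PCR with 6-FAM primer extension, HpaI digestion and capillary electrophoresis; DMSO is baseline.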

Measured: outcome

X-box-binding protein 1 (Homo sapiens), sequence (P17861 whole entry, looked up): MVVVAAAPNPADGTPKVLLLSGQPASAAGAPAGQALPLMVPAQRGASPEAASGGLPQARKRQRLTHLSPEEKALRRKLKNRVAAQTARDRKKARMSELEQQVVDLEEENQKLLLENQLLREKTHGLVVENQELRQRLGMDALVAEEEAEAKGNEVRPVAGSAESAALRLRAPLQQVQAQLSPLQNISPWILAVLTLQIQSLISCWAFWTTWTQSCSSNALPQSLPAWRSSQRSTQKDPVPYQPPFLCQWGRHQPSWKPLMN
Transcription factor Sp1 (Homo sapiens), sequence (P08047 whole entry, looked up): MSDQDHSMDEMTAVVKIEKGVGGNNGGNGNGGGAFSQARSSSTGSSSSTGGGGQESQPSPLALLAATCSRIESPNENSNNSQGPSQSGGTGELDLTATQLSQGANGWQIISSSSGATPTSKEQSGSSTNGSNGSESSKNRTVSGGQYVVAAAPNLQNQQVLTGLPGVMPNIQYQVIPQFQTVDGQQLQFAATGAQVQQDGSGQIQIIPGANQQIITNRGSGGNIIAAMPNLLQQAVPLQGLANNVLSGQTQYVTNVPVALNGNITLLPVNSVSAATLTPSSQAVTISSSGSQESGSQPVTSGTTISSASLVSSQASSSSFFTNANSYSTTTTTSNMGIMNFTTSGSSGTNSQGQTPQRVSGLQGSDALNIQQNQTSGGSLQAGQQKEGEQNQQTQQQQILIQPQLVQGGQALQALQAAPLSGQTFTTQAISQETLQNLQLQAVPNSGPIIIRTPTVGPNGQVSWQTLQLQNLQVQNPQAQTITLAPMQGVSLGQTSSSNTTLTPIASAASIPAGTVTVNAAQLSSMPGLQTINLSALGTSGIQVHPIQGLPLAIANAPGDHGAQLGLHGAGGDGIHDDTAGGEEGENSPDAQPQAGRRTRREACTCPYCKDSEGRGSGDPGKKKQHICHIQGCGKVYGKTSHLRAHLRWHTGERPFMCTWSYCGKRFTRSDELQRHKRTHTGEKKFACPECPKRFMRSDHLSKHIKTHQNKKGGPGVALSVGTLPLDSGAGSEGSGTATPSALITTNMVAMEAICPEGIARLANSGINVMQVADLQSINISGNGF
Estrogen receptor (Homo sapiens), sequence (P03372 whole entry, looked up, the tested form may be a part): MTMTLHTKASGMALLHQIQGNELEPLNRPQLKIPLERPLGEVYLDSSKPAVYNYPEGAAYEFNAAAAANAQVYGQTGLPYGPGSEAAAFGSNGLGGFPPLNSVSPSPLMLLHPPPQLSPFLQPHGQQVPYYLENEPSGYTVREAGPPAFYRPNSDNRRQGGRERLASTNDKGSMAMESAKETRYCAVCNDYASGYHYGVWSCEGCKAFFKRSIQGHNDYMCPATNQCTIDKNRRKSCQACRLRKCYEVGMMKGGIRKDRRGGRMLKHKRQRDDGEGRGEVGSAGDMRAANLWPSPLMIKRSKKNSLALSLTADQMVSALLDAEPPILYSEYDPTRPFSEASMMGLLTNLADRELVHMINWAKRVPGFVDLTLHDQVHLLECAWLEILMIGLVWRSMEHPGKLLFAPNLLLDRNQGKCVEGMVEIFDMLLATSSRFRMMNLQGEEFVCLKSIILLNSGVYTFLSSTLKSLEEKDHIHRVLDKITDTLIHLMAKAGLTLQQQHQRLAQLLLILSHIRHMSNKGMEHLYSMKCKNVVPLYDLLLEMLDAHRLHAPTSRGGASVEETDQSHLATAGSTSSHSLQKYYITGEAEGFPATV
Signal transducer and activator of transcription 3 (Homo sapiens), sequence (P40763 whole entry, looked up): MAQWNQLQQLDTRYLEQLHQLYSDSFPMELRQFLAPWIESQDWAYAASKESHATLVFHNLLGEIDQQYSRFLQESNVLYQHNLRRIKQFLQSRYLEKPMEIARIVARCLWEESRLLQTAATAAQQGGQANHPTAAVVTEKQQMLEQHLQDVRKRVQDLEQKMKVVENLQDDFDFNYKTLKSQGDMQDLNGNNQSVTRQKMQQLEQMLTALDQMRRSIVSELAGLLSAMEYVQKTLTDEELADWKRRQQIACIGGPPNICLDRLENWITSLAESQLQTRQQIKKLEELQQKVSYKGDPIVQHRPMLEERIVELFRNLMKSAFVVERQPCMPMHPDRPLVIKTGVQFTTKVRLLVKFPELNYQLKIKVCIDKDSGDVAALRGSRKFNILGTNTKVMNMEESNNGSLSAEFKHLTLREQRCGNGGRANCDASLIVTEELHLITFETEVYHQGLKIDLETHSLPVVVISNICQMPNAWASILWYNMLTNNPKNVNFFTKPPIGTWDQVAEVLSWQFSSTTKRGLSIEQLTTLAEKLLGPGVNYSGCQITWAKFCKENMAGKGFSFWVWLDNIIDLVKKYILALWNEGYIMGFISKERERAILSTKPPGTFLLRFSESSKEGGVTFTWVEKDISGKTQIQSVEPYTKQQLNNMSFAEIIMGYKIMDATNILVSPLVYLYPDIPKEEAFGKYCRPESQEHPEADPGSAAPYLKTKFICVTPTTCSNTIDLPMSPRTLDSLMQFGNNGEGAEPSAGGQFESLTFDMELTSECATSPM
Paired box protein Pax-6 (Homo sapiens), sequence (P26367 whole entry, looked up): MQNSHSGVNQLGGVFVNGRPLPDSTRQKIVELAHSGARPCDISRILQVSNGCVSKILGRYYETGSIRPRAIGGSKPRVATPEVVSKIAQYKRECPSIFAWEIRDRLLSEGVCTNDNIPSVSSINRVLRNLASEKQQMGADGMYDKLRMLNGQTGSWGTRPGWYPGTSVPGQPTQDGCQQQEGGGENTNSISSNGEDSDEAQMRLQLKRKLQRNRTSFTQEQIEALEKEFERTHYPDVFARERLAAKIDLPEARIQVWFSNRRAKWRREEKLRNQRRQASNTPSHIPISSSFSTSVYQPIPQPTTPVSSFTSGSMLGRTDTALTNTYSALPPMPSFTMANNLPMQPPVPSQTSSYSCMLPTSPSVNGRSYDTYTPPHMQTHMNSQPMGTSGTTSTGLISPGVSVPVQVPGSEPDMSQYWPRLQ
Nuclear receptor subfamily 1 group I member 3 (Homo sapiens), sequence (Q14994 whole entry, looked up, the tested form may be a part): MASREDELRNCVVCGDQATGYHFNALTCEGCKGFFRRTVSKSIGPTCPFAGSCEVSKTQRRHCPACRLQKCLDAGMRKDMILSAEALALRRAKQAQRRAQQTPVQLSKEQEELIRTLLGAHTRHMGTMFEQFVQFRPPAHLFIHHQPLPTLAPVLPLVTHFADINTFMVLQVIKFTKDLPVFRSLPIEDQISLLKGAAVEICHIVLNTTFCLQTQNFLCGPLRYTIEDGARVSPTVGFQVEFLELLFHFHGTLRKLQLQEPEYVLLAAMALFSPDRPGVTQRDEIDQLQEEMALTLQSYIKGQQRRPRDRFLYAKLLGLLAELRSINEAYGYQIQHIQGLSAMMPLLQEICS
Estrogen-related receptor gamma (Homo sapiens), sequence (P62508 whole entry, looked up, the tested form may be a part): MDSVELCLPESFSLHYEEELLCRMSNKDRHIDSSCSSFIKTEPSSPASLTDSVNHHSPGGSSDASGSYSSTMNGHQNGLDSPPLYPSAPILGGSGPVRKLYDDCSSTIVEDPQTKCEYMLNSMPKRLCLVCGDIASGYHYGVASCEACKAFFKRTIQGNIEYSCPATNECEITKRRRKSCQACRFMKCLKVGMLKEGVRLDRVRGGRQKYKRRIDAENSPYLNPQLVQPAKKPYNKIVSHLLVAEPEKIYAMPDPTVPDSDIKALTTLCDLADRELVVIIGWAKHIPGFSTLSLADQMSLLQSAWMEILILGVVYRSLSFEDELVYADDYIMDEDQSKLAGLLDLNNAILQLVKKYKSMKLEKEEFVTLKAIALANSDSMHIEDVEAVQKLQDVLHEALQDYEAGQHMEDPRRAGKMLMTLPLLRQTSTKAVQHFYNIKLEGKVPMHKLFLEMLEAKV
Steroid hormone receptor ERR1 (Homo sapiens), sequence (P11474 whole entry, looked up, the tested form may be a part): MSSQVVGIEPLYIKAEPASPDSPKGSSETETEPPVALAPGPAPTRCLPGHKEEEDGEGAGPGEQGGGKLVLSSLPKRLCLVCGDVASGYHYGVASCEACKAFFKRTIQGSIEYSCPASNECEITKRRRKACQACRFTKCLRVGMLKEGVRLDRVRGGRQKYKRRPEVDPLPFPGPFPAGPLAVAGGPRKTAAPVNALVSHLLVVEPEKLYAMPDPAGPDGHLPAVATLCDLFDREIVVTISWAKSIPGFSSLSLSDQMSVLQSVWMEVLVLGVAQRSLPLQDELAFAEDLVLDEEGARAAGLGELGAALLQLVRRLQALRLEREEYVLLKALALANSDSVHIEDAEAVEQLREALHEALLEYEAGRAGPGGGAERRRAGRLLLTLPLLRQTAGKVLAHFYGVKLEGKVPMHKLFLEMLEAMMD

CCCCCCCC(C)=O
not listed: [15] | [16] | [17] | [18] | [19] | [20]
inactive: all other assays above

O=c1[nH]c(=O)c2[nH]c(=O)[nH]c2[nH]1
not listed: [6] | [12] | [13] | [14] | [18] | [19] | [20]
inactive: all other assays above

O=C(c1ccccc1)C1CCC1
not listed: [9] | [13] | [15] | [19] | [20]
inactive: all other assays above

Nc1ccc(Cl)cc1Cl
not listed: [12] | [13] | [14] | [15] | [16] | [18] | [20]
inactive: all other assays above

CC(C)c1ccc(C#N)cc1
not listed: [7] | [15] | [17] | [18] | [19]
inactive: all other assays above
